Test results: PubChem BioAssay
Calls of active or inactive are those of the source. Unless noted, the rule behind the calls is not given here.

Legend:
[1] = tested on: XIP peptide (Xip251-270) binding; assay: small-molecule binders of XIP peptide, primary screen, biochemical, small-molecule microarray, fluorescence 635/667 nm, 0.1 µg/mL protein (AID 1182); details: fluorescent protein binding, 635 nm, higher = more signal, called active from +8 up or from −8 down
XIP peptide (Xip251-270) = assay: small-molecule binders of XIP peptide, primary screen, biochemical, small-molecule microarray, fluorescence 635/667 nm, 0.5 µg/mL protein (AID 1183); details: small-molecule microarray binding, fluorescence 635 nm; higher = more signal
[2] = Plasmodium falciparum growth inhibition, primary screen, strain 3D7, DAPI fluorescence, 100 nL (AID 1184);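 note: parasites grown inside human red blood cells in medium with human serum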; details: P. falciparum 3D7 growth, 3 d, higher = more signal
[3] = molecular target: Homeobox protein Hox-A13 (Mus musculus) (UniProt Q62424); assay: inhibitors of HoxA13-DNA binding, primary screen, biochemical, fluorescence polarization, labeled oligonucleotide (AID 1185); details: 15 min, higher = more signal, called active from +8 up or from −8 down
[4] = inhibitors of hydroxyurea-induced Chk1 phosphorylation, primary screen, imaging, HeLa, phospho-Chk1 antibody, percent positive cells (AID 1186); details: hydroxyurea-induced phospho-Chk1 immunofluorescence imaging, higher = more signal
[5] = inhibitors of hydroxyurea-induced Chk1 phosphorylation, primary screen, imaging, HeLa, phospho-Chk1 nuclear intensity (AID 1187); details: hydroxyurea-induced phospho-Chk1 immunofluorescence imaging, higher = more signal

Chain of Homeobox protein Hox-A13 (Mus musculus) (Q62424 whole entry, looked up): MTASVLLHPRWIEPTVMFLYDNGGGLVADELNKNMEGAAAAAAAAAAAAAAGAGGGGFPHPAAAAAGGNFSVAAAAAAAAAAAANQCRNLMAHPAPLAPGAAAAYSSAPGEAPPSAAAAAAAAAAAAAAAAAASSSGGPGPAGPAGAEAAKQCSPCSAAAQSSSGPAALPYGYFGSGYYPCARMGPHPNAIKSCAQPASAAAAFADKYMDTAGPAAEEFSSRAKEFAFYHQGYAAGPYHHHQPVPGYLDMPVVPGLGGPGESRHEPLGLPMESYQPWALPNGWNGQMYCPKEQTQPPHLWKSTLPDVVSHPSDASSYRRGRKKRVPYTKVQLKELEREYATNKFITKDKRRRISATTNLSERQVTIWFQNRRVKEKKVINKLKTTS

Row | SMILES | composite z-score [1] | composite z-score (XIP peptide (Xip251-270)) | z-score [2] | z-score [3] | z-score [4] | z-score [5]
1 | CC(C)C(=C=CC[C@H](O)c1cccc(OCCO)c1)C[C@H](O)c1cc(Cl)cc(Cl)c1O | -0.41 (inactive) | 0.594 | -0.487 | -4.22 (inactive) | -0.568 (inactive) | 0.228 (inactive)
2 | C[N+](C)(C)CCCC[C@@H]1NC(=O)[C@H]2C[C@@H](C(=O)NCCCCCCN)[C@@H](c3ccc(O)cc3)N2C1=O | -0.465 (inactive) | 0.825 | -0.104 | -1.61 (inactive) | 0.181 (inactive) | 0.0555 (inactive)
3 | COCCCNC(=O)[C@@]1(Cc2ccccc2N=[N+]=[N-])N=C(c2ccc(OCCCO)cc2)O[C@H]1c1ccccc1 | 0.226 (inactive) | 0.818 | -2.49 | -5.46 (inactive) | 0.0251 (inactive) | 0.285 (inactive)
4 | CCCC[C@@H]1C[C@H]1[C@@H](NC(=O)c1cccs1)c1ccc(C(F)(F)F)cc1 | -0.011 (inactive) | -0.289 | -0.41 | -0.891 (inactive) | 0.984 (inactive) | 0.516 (inactive)
5 | Cc1ccc(S[C@]2(C(=O)O)CC(=O)N(Cc3cc(C(F)(F)F)cc(C(F)(F)F)c3)[C@@H]2c2ccc(CO)cc2)cc1 | -0.287 (inactive) | -1.25 | 0.777 | -3.18 (inactive) | 0.0261 (inactive) | -0.641 (inactive)
6 | Cc1cc(C)c(C(O)C2C=CC3C(=O)NC(=O)C3N2Nc2ccc(Cl)cc2Cl)c(C)c1 (stereo unspecified) | 0.696 (inactive) | 0.179 | 0.17 | -3.47 (inactive) | 0.73 (inactive) | 0.314 (inactive)
7 | C=C(C(=O)CC[C@@H](OC(C)=O)c1ccc(CO)o1)C(C)C | 0.164 (inactive) | 0.656 | -0.14 | -4.08 (inactive) | 0.257 (inactive) | 0.636 (inactive)
8 | COc1ccc([Si](C)(C)[C@H]2[C@H](CC(=O)N(CCO)Cc3ccccc3)O[C@@]3(C(=O)N(Cc4cccc(N5CCOC5=O)c4)c4ccccc43)[C@@H]2C)cc1 | 0.114 (inactive) | 0.77 | -2.69 | -2.33 (inactive) | -0.178 (inactive) | -0.157 (inactive)
9 | COc1ccc(C(O)C2C=CC3C(=O)N(c4ccccc4)C(=O)C3N2Nc2ccc([N+](=O)[O-])cc2)cc1 (stereo unspecified) | 0.584 (inactive) | 0.797 | -0.906 | -3.98 (inactive) | 0.895 (inactive) | -0.355 (inactive)
10 | COc1ccc([Si](C)(C)[C@@H]2[C@@H](CCn3cc([C@H](O)c4ccccc4)nn3)O[C@]3(C(=O)N(Cc4ccc(N5CCC5=O)cc4)c4ccccc43)[C@H]2C)cc1 | -0.325 (inactive) | 0.641 | -2.47 | -2.32 (inactive) | -0.169 (inactive) | 0.663 (inactive)
11 | [N-]=[N+]=Nc1ccccc1C[C@]1(C(N)=O)N=C(c2ccc(OCCCO)cc2)O[C@H]1c1ccccc1N=[N+]=[N-] | 0.635 (inactive) | 0.756 | -2.65 | -5.32 (inactive) | -0.433 (inactive) | -0.683 (inactive)
12 | CC(C)OC(=O)C=C1C[C@@H](c2ccc(C(F)(F)F)cc2)O[C@@H](c2ccc(C(F)(F)F)cc2)O1 | 0.416 (inactive) | 0.567 | -0.266 | -3.22 (inactive) | -0.272 (inactive) | 0.0075 (inactive)
13 | CO[C@H]1O[C@H](CO)[C@@H](OC(=O)Nc2ccccc2-c2ccccc2)[C@H](OC(=O)Nc2ccc3c(c2)OCO3)[C@H]1OC(=O)Nc1ccc2c(c1)OCO2 | 0.886 (inactive) | 0.892 | -1.6 | -9.89 (active) | -0.356 (inactive) | -0.272 (inactive)
14 | COc1ccc(-c2cc3c(c(CCc4ccccc4)n2)[Si](C(C)C)(C(C)C)OC3)cn1 | -0.406 (inactive) | -0.251 | -0.118 | -2.5 (inactive) | -0.0328 (inactive) | 0.236 (inactive)
15 | O=C1NC(=O)C2C1C=CC(C(O)CCc1ccccc1)N2Nc1ccc(Cl)cc1Cl (stereo unspecified) | 0.157 (inactive) | 0.284 | 1.5 | -5.96 (inactive) | 0.738 (inactive) | 0.185 (inactive)
16 | COCCOC(=O)N1C(=O)[C@@]2(c3cc(C#Cc4ccc(OC)cc4)ccc31)[C@H](C(=O)Nc1nc3ccccc3s1)[C@H]1C(=O)O[C@H](c3ccccc3)[C@H](c3ccccc3)N1[C@@H]2c1ccc(O)cc1 | -0.363 (inactive) | 0.748 | -1.89 | -0.829 (inactive) | -0.519 (inactive) | -0.999 (inactive)

Row | SMILES | composite z-score [1] | composite z-score (XIP peptide (Xip251-270)) | z-score [2] | z-score [3] | z-score [4] | z-score [5]
17 | C=CCC(OC(C)=O)[C@@H]1[C@@H](N(Cc2ccc(-c3cccc(C(F)(F)F)c3)o2)C(=O)c2ccc(C)cc2)c2cc(OCCCO)ccc2N1C(=O)c1ccc2ccccc2c1 (stereo partly specified) | 0.579 (inactive) | 0.0901 | -2.6 | -0.683 (inactive) | -0.793 (inactive) | -0.595 (inactive)
18 | C=CCNC(=O)[C@H]1[C@@H]2C(=O)O[C@@H](c3ccccc3)[C@@H](c3ccccc3)N2[C@@H](c2ccc(O)cc2)[C@]12C(=O)Nc1ccc(C#CC3(O)CCCCCC3)cc12 | 0.692 (inactive) | 0.466 | -0.372 | -3.96 (inactive) | -0.165 (inactive) | -0.244 (inactive)
19 | COC(=O)[C@@]1(Cc2ccc(F)cc2)[C@H]2c3cc(C(=O)N(C)C)n(Cc4cc(F)cc5c4OCOC5)c3C[C@H]2CN1C(=O)c1ccccc1 | 1.21 (inactive) | 0.628 | -1.54 | -2.73 (inactive) | -0.909 (inactive) | -0.669 (inactive)
20 | O=C(NCC(F)(F)F)[C@@H]1c2ccccc2C(=O)N(Cc2ccccc2C(F)(F)F)[C@H]1c1ccc(CO)cc1 | 0.774 (inactive) | 0.374 | -0.485 | -2.95 (inactive) | 0.0364 (inactive) | -0.0409 (inactive)
21 | O=C1OCC=C[C@H]2OC34C=CCN(Cc5ccccc5)C(=O)[C@H]3N(CCCCCCO)C(=O)[C@@H]4[C@@H]12 (stereo partly specified) | 1.49 (inactive) | 0.295 | -1.16 | -4.53 (inactive) | -0.584 (inactive) | -0.232 (inactive)
22 | COCCOC(=O)N1C(=O)[C@@]2(c3cc(C#CCCO)ccc31)[C@H](C(=O)Nc1nc3ccccc3s1)[C@H]1C(=O)O[C@H](c3ccccc3)[C@H](c3ccccc3)N1[C@@H]2c1ccccc1OCCO | 0.0261 (inactive) | 0.73 | -1.68 | 2.62 (inactive) | 0.225 (inactive) | 0.416 (inactive)
23 | C[C@@H]1ON(c2ccc(C(=O)OC(C)(C)C)cc2)[C@H](c2ccc(O)cc2)[C@H]1C(=O)N1C(=O)OC[C@H]1Cc1ccccc1 | 0.047 (inactive) | 0.599 | -0.393 | -3.64 (inactive) | -0.0209 (inactive) | -0.154 (inactive)
24 | O=C1OCC=C[C@H]2OC34C=CCN(Cn5nnc6ccccc65)C(=O)[C@H]3N(CCCO)C(=O)[C@@H]4[C@@H]12 (stereo partly specified) | 0.206 (inactive) | 0.155 | -1.88 | -1.9 (inactive) | -0.242 (inactive) | -0.228 (inactive)
25 | Cc1ccc(S[C@]2(C(=O)NCC(F)(F)F)CC(=O)N(C3CCCCC3)[C@@H]2c2ccc(CO)cc2I)cc1 | -0.0988 (inactive) | 0.735 | -0.142 | -3.45 (inactive) | 0.148 (inactive) | 0.594 (inactive)
26 | C=C[C@@H](OC)[C@H](OC(=O)Nc1ccc(SC)cc1)c1ccc(O)c(F)c1 | 0.313 (inactive) | 0.0562 | -0.386 | -4.2 (inactive) | -0.337 (inactive) | -0.23 (inactive)
27 | O=C1C[C@@](C(=O)NCCN2CCOCC2)(c2ccc([N+](=O)[O-])cc2)[C@@H](c2ccc(CO)cc2I)N1C1CCCCC1 | -0.026 (inactive) | 0.588 | -1.37 | -5.37 (inactive) | 0.0213 (inactive) | 0.245 (inactive)
28 | COc1ccc([Si](C)(C)[C@@H]2[C@@H](CC(=O)N3Cc4ccccc4C[C@H]3CO)O[C@]3(C(=O)N(C)c4ccccc43)[C@H]2C)cc1 | 0.176 (inactive) | 0.773 | -2.74 | -6.03 (inactive) | -1.6 (inactive) | -0.901 (inactive)
29 | CC(C)[Si](C#CCCCC#N)(O[C@H](c1ccccc1)c1cn([C@H](CO)Cc2ccccc2)nn1)C(C)C | 0.0339 (inactive) | 0.283 | 0.0921 | -0.999 (inactive) | -0.43 (inactive) | -1.05 (inactive)
30 | COC(=O)c1c(CC[C@@H](CO)NC(=O)N[C@H](Cn2cc(C3(O)CCCCC3)nn2)C(C)C)oc(C(C)=O)c1C(=O)OC | 0.0887 (inactive) | 0.837 | -2.24 | -1.69 (inactive) | 0.303 (inactive) | 0.608 (inactive)
31 | C=CCOC(=O)[C@H]1[C@@H]2C(=O)O[C@@H](c3ccccc3)[C@@H](c3ccccc3)N2[C@@H](c2ccc(OCCOC(=O)[C@H]3C[C@H]4C(=O)N[C@@H](CCCCNC(C)=O)C(=O)N4[C@H]3c3ccc(O)cc3)cc2)[C@]12C(=O)Nc1ccccc12 | 2.69 (inactive) | 0.685 | -1.72 | -1.06 (inactive) | 0.203 (inactive) | 0.261 (inactive)
